Measured values from PubChem BioAssay AID624136 (Broad Institute, 2012).
Out of some 17,000 compounds screened, about 75 (0.4%) were called active. The sample holds actives, similar compounds and a random draw of the others, so the mix is not that of the screen.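 How the source made its calls: active means compounds whose four printed spots each glow above background more than chance allows, each with a p-value under 7%; inactive means the rest.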

The molecules below were run on mutant tumor protein p53 (GST-tagged), Homo sapiens (assay: small molecules binding GST-tagged mutant p53 – biochemical, small molecule microarray, anti-GST fluorescence, primary screen (AID 624136)).

outcome, inactive:
C[C@H](CO)N1C[C@H](C)[C@@H](CN(C)CC2CC2)Oc2ccc(NS(=O)(=O)c3cn(C)cn3)cc2CC1=O
C[C@@H]1CC[C@]2(C(=O)O)CC[C@]3(C)C(=CCC4[C@@]5(C)CC[C@H](O)[C@](C)(C(=O)O)C5CC[C@]43C)C2[C@]1(C)O (some centres not stated)
C[C@@H]1CC[C@]2(C)[C@H](CC[C@@H](O)[C@]2(C)O)[C@@]1(C)CC(=O)c1ccoc1
Cc1noc(C)c1NC(=O)N(C)C[C@@H]1Oc2ccc(NC(=O)Nc3ccc(F)cc3)cc2C(=O)N([C@H](C)CO)C[C@@H]1C
COc1ccc(CN(C)C[C@@H]2Oc3ccc(NC(=O)Nc4ccc(OC)cc4)cc3CC(=O)N([C@H](C)CO)C[C@H]2C)cc1
COc1ccc(-c2cc(C(=O)N3CCCC3C(=O)O)c(C)o2)cc1OC (configuration not stated)
COc1ccc(CN(C)C[C@@H]2Oc3ccc(NC(=O)Nc4ccc(OC)cc4)cc3C(=O)N([C@H](C)CO)C[C@H]2C)cc1
C[C@H](CO)N1C[C@H](C)[C@@H](CN(C)C)Oc2ccc(NS(=O)(=O)c3cccs3)cc2C1=O
C[C@@H]1CCCCO[C@H](CN(C)Cc2ccccc2)[C@@H](C)CN([C@H](C)CO)C(=O)c2cc(NS(=O)(=O)c3ccc(Cl)cc3)ccc2O1
C[C@@H]1CN([C@H](C)CO)C(=O)Cc2cc(NC(=O)C3CC3)ccc2O[C@H]1CN(C)Cc1ccc2c(c1)OCO2
Cc1noc(C)c1NC(=O)N(C)C[C@H]1OCc2cn(nn2)CCCC(=O)N([C@@H](C)CO)C[C@H]1C
CCC(=O)Nc1cccc(NC(=O)COc2ccc(Br)cc2)c1
Cc1cc(C(=O)Nc2cccc3c2O[C@@H](CN(C)Cc2ccc(C(=O)O)cc2)[C@H](C)CN([C@@H](C)CO)C3=O)n(C)n1
C[C@@H]1CN([C@@H](C)CO)C(=O)Cc2cc(NS(C)(=O)=O)ccc2O[C@@H]1CN(C)Cc1ccc2c(c1)OCO2
OCCNc1nc(Nc2ccc(Cl)cc2)nc(N2CCCCC2)n1
C[C@H](CO)N1C[C@H](C)[C@@H](CN(C)C(=O)Nc2ccc3c(c2)OCO3)Oc2ccc(NC(=O)NC3CCCCC3)cc2CC1=O
C[C@@H]1CN([C@@H](C)CO)C(=O)Cc2cc(NC(=O)Nc3ccc(F)cc3)ccc2O[C@@H]1CN(C)C(=O)NC1CCCCC1
CC(Sc1nnc(N)s1)C(=O)Nc1cccc(Cl)c1 (configuration not stated)
C[C@@H]1CCCCO[C@H](CN(C)Cc2ccncc2)[C@H](C)CN([C@H](C)CO)C(=O)c2cc(NC(=O)Nc3ccccc3)ccc2O1
CC(=O)O[C@H]1C[C@@H](OC(C)=O)C(C)(C)C2C[C@@H](O)[C@]3(C)C(CC[C@@]4(C)[C@H](c5ccoc5)OC(=O)C5OC543)[C@]21C (some centres not stated)
C[C@@H]1CN([C@H](C)CO)C(=O)c2cccc(NC(=O)Nc3cccc4ccccc34)c2O[C@@H]1CN(C)C(=O)Nc1ccc(F)cc1
C[C@@H]1CN([C@@H](C)CO)C(=O)Cc2cc(NC(=O)CCN3CCOCC3)ccc2O[C@@H]1CN(C)CC1CC1
C=C1C[C@@H]2COC(=O)[C@]2(Cc2ccc3ccccc3c2)C1
C[C@H]1CCCCO[C@@H](CN(C)C(=O)C2CCCCC2)[C@@H](C)CN([C@@H](C)CO)C(=O)c2cc(NS(=O)(=O)c3cccs3)ccc2O1
COc1ccc(S(=O)(=O)N(C)C[C@H]2OCCCC[C@@H](C)Oc3ccc(NC(=O)CCC(F)(F)F)cc3C(=O)N([C@@H](C)CO)C[C@H]2C)cc1
O=C1O[C@H](c2ccccc2)[C@H](c2ccccc2)N2[C@H]1[C@@H](C(=O)N1CCN(c3ncccn3)CC1)[C@]1(C(=O)Nc3ccccc31)[C@H]2c1ccc(OCCO)cc1
C[C@@H]1CN([C@@H](C)CO)C(=O)Cc2cc(NC(=O)Nc3ccc4c(c3)OCO4)ccc2O[C@@H]1CN(C)C(=O)Nc1ccc2c(c1)OCO2
Cc1ccc(C)c(S(=O)(=O)NC(C)C(=O)Nc2ccc(Br)cc2F)c1 (configuration not stated)
O=C(OCC1OC(Oc2ccc(O)cc2COC(=O)C2(O)C(O)CCC(O)C2O)C(O)C(O)C1O)c1ccccc1 (configuration not stated)
C[C@H](CO)N1C[C@H](C)[C@@H](CN(C)Cc2ccc(C(=O)O)cc2)Oc2ccc(NC(=O)Cn3cnnn3)cc2CC1=O
C[C@@H]1CCCCO[C@H](CN(C)S(=O)(=O)c2cccs2)[C@H](C)CN([C@@H](C)CO)C(=O)c2cc(NS(=O)(=O)c3cccs3)ccc2O1
C[C@H]1CN([C@@H](C)CO)C(=O)Cc2cc(NC(=O)NC3CCCCC3)ccc2O[C@H]1CN(C)S(=O)(=O)c1ccccc1
COc1cc(C2OC(c3cc(OC)c(OC)c(OC)c3)C(C)C2C)cc(OC)c1OC (configuration not stated)
Cc1cc(C(=O)Nc2cccc3c2O[C@@H](CN(C)C(=O)Nc2ccc(F)cc2)[C@H](C)CN([C@@H](C)CO)C3=O)n(C)n1
COc1ccc2nc(SCC(=O)Nc3ccc(I)cc3)[nH]c2c1
COc1ccc(CN(C)C[C@H]2Oc3c(NS(=O)(=O)c4ccc(Cl)cc4)cccc3C(=O)N([C@H](C)CO)C[C@@H]2C)cc1
C[C@H]1CN([C@@H](C)CO)C(=O)c2cccc(NC(=O)Nc3ccccc3)c2O[C@@H]1CN(C)S(C)(=O)=O
COc1ccc(S(=O)(=O)Nc2ccc3c(c2)CC(=O)N([C@H](C)CO)C[C@H](C)[C@@H](CN(C)C)O3)cc1
Cc1noc(C)c1S(=O)(=O)Nc1ccc2c(c1)CC(=O)N([C@@H](C)CO)C[C@@H](C)[C@H](CN(C)C)O2
C[C@H]1CN([C@@H](C)CO)C(=O)c2cc(NC(=O)Nc3ccccc3)ccc2O[C@@H]1CN(C)C(=O)Nc1ccccc1
C[C@@H]1CN([C@H](C)CO)C(=O)c2cccc(NS(=O)(=O)c3ccc(Cl)cc3)c2O[C@@H]1CN(C)CC1CC1
COC(=O)C1(Cc2ccc(O)c(CC3OC3(C)C)c2)OC(=O)C(=O)C1c1ccc(O)cc1 (configuration not stated)
C[C@H]1CN([C@@H](C)CO)C(=O)Cc2cc(NC(=O)Nc3ccc4c(c3)OCO4)ccc2O[C@H]1CN(C)CC1CC1
C[C@@H]1CN([C@@H](C)CO)C(=O)c2cccc(NC(=O)Nc3ccc(C(F)(F)F)cc3)c2O[C@@H]1CN(C)S(=O)(=O)c1cccs1
CC(=O)N[C@@H](C(=O)O[C@H]1CCC(C)(C)[C@@H]2CCC3=C(COC3=O)[C@@]12C)C(C)C
C[C@H](CO)N1C[C@H](C)[C@H](CN(C)C)Oc2c(NC(=O)C3CCOCC3)cccc2C1=O
Cc1noc(C)c1S(=O)(=O)N(C)C[C@H]1Oc2ccc(NC(=O)CCN3CCOCC3)cc2CC(=O)N([C@H](C)CO)C[C@H]1C
CC(=O)c1cccc(NC(=O)c2ccc(CNS(=O)(=O)c3ccc(C(C)(C)C)cc3)cc2)c1
C[C@H]1CN([C@@H](C)CO)C(=O)c2cc(NC(=O)Nc3ccc4c(c3)OCO4)ccc2O[C@@H]1CN(C)CC1CCCCC1
Cc1noc(C)c1NC(=O)N(C)C[C@@H]1Oc2ccc(NC(=O)CCN3CCOCC3)cc2CC(=O)N([C@H](C)CO)C[C@@H]1C
CC(C)NC(=O)N(C)C[C@H]1OCCCC[C@H](C)Oc2ccc(NC(=O)Nc3ccc(C(F)(F)F)cc3)cc2C(=O)N([C@H](C)CO)C[C@@H]1C
COc1ccc(C#Cc2ccc3c(c2)[C@]2(C(=O)N3)[C@H](C(=O)N3CCCCCCC3)[C@H]3C(=O)O[C@H](c4ccccc4)[C@H](c4ccccc4)N3[C@@H]2c2ccc(O)cc2)cc1
COc1ccc(NC(=O)Nc2cccc3c2O[C@@H](CN(C)S(=O)(=O)c2cn(C)cn2)[C@H](C)CN([C@@H](C)CO)C3=O)cc1
C[C@@H]1CCCCO[C@H](CN(C)C(=O)c2ccccc2)[C@H](C)CN([C@@H](C)CO)C(=O)c2cc(NC(=O)Nc3ccc4c(c3)OCO4)ccc2O1
C[C@@H]1CCCCO[C@@H](CN(C)S(=O)(=O)c2ccccc2)[C@H](C)CN([C@H](C)CO)C(=O)c2cc(NC(=O)CCC(F)(F)F)ccc2O1
CNC[C@H]1Oc2ccc(NC(=O)Nc3ccc4c(c3)OCO4)cc2CC(=O)N([C@H](C)CO)C[C@H]1C
CC(C)NC(=O)Nc1ccc2c(c1)C(=O)N([C@H](C)CO)C[C@@H](C)[C@@H](CN(C)S(=O)(=O)c1cccs1)OCCCC[C@@H](C)O2
Cc1ccc(-c2cc(C(F)(F)F)n3nc(C(=O)NCCN4CCOCC4)c(Cl)c3n2)cc1
CC(C)NC(=O)Nc1ccc2c(c1)C(=O)N([C@@H](C)CO)C[C@H](C)[C@H](CN(C)C(=O)Nc1ccc(F)cc1)OCCCC[C@@H](C)O2
CCC(=O)O[C@]1(C(=O)CCl)[C@@H](C)CC2C3CCC4=CC(=O)C=C[C@]4(C)[C@@]3(F)[C@@H](O)C[C@@]21C (some centres not stated)
O=c1cc(CSc2nnnn2-c2ccccc2)[nH]c(=S)[nH]1
Cc1ccc(-c2cn3c4c(sc3n2)CCCC4)cc1
C[C@H](CO)N1C[C@H](C)[C@@H](CN(C)CC2CCCCC2)Oc2ccc(NC(=O)Cn3cnnn3)cc2CC1=O
Cc1noc(C)c1NC(=O)Nc1cccc2c1O[C@@H](CN(C)Cc1ccc(C(F)(F)F)cc1)[C@@H](C)CN([C@@H](C)CO)C2=O
C[C@H](CO)N1C[C@H](C)[C@@H](CN(C)Cc2ccc(Cl)c(Cl)c2)Oc2c(NC(=O)C3CCCCC3)cccc2C1=O
COC(=O)c1c(C)n(CCNc2ccc([N+](=O)[O-])cc2)c2ccc(O)cc12
CC(=O)CC(=O)N1C(=O)N(C)[C@@]2(C)Oc3ccccc3[C@@H]1[C@H]2COC(=O)c1ccccc1
